Bioassay records (PubChem BioAssay)
Only some compounds are listed: those with a hit (about 6.6% of all), similar ones and a draw of the others.
KB-3-1 tox: KB-3-1 parental cell cytotoxicity; KB-3-1 viability, CellTiter-Glo ATP luminescence, 72 h; 1.4% of 400,000 active; Potency, µM (top dose mostly 46.1 µM), actives largely listed as cytotoxic; note: % is set by controls: 0 for no effect and ±100 for the full control effect; nearly all actives have a fitted effect of over 60% in size
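Using CellTiter-Glo luminescence, growth of non-resistant KB-3-1 adenocarcinoma cells is assessed 72 h after pin-tool compound addition at 37 °C. Normalized responses across the concentration series yield fitted curves.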
TGFb SMAD3 inh: inhibitors of TGF-b signaling; 1.2% of 410,000 active; Potency, µM (series often up to 46.1 µM), for inactives: at the top dose activity, negative = inhibition, usual class: inhibitors; HepG2 CAGA-GFP TGF-b/SMAD3 reporter, GFP fluorescence, 18 h; TGF-beta stimulated, 500 pg/mL final; AID 588855; note: % is set by controls: 0 for no effect and ±100 for the full control effect; nearly all actives have a fitted effect of over 65% in size
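HEPG2 CAGA-GFP cells (1000/well, DMEM with 1% FBS) were pre-incubated 2 h at 37 degrees C, given compound by pin tool, then stimulated with TGF-beta at 500 pg/mL final for 18 h before per-cell GFP fluorescence imaging.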
HT1080 IDH1KD tx: toxicity to HT-1080 IDH1 knockdown cells (counter line) | HT-1080 IDH1 knockdown viability, ATP luminescence, 48 h | Potency, µM (top dose mostly 46.1 µM), for the others: at the top dose activity, negative = toxicity, usual class: cytotoxic | 2% of 360,000 active;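 note: 0% = DMSO wells and -100% = cell-free medium wells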
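IDH1KD HT-1080 cells, 750/well, RPMI + 5% FBS; compound pinned after 2 h settling; 48 h, 37 °C; CellTiter-Glo luminescence; % activity normalised to DMSO and no-cell wells; curves fitted, classed by r2 and efficacy.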
HT1080NT lethal: kills 2HG-producing HT-1080-NT fibrosarcoma cells. Potency, µM (top dose mostly 46.1 µM), for the others: at the highest dose activity, negative = less viability, actives largely listed as cytotoxic. 1.6% of 360,000 active. HT-1080-NT fibrosarcoma viability, CellTiter-Glo ATP luminescence, 48 h;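 note: NT is the 2HG producing partner of a matched IDH1 knockdown line; 0% = DMSO-treated cells and -100% = media-only wells without cells; nearly all actives have a fitted effect of over 55% in size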
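750 cells/well, RPMI + 5% FBS; 2 h settle, compound pin-transfer, 48 h at 37 degrees C. CellTiter-Glo 10 min RT, luminescence. Normalized to DMSO and media-only wells.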
KB-V1 MDR tox: kills drug-selected multidrug resistant KB-V1 cells. AID 1347076. KB-V1 MDR cells viability, CellTiter-Glo, 72 h. Potency, µM (series often up to 46.1 µM), hits mostly cytotoxic. 3.4% of 400,000 active; note: % is set by controls: 0 for no effect and ±100 for the full control effect; nearly all actives have a fitted effect of over 60% in size
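Cells of the MDR subline KB-V1 are plated, dosed with compound at multiple concentrations, and incubated 72 h at 37 degrees C; CellTiter-Glo is then added and luminescence read after 10 min.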
HepG2 tox: HepG2 cytotoxicity, counter-screen for TGF-b inhibitors; AID 588856; Potency, µM (doses to about 46.1 µM), for the others: at the highest dose activity change, negative = cytotoxicity, most hits filed as cytotoxic; 0.76% of 410,000 active; HepG2 CAGA-GFP viability, ATP luminescence, 18 h
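HepG2 CAGA-GFP cells (1000/well, DMEM with 1% FBS) received compound, then TGF-beta at 500 pg/mL final, and were incubated 18 hours at 37 degrees C. Viability was read by CellTiter-Glo luminescence. Media-only wells were set as complete cell-killing and DMSO as no toxicity.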
The depositor's hits bear a star; i = inactive; ? = inconclusive; · = no result shown. Calls come from the whole dose curve; as a rule, active = well fitted curve in the direction sought with a large enough effect; inconclusive = small, poorly fitted or top-dose-only effect, or another doubt; inactive = no such curve, though single readings can be large; an effect the other way counts as inactive or inconclusive. Potency is the fitted concentration of half-maximal effect.

SMILES | KB-3-1 tox | TGFb SMAD3 inh | HT1080 IDH1KD tx | HT1080NT lethal | KB-V1 MDR tox | HepG2 tox
CC(C)Oc1cccc(-c2cc(C(=O)NN3CCOCC3)c3ccccc3n2)c1 | i | 6.0% | 1.1% | -3.8% | i | -17.6%
CCN1c2ccccc2-c2nc(SCC(=O)Nc3c(C)cc(C)cc3C)ncc2S1(=O)=O | 10.3µM* | -18.8% | · | · | 4.61µM* | -4.1%
O=C(NC(=S)N1CCOCC1)c1cn(-c2ccccc2)nc1-c1ccc(F)cc1 | i | ? | -7.5% | -11.9% | 20.6µM* | 6.0%
FC(F)Sc1ccc(-n2c(-c3ccc(Cl)cc3)c[n+]3c2CCC3)cc1 | ? | 2.1% | ? | ? | i | -13.0%
CCOCCOC(=O)C1=C(C)Nc2ccc(C)cc2S1 | i | 5.9% | -2.9% | -17.3% | 13µM* | -5.7%
COc1ccc(C)cc1COC(=O)c1[nH]c(C)c(C(C)=O)c1C | i | -5.8% | -19.3% | -0.9% | i | -17.1%
CSC1=NC(C)(C)C=C(/C=C/c2ccc(Cl)cc2)N1 | i | ? | ? | 23.1µM* | ? | -18.5%
COc1cccc(CNC(=O)CCn2c(=O)c3cccn3c3ccc(F)cc32)c1OC | · | -1.1% | · | · | · | -16.5%
O=C(Cc1cccc2ccccc12)Nc1ccc(OC(F)F)c(Cl)c1 | ? | ? | -0.7% | -9.7% | 20.6µM* | -30.9%
COc1ccc2nc(NC(=O)C3CCN(S(=O)(=O)c4cccs4)CC3)sc2c1 | ? | ? | -27.7% | ? | 23.1µM* | -25.2%
O=[N+]([O-])c1ccc2c(c1)C(N1CCN(CCO)CC1)Cc1ccc(F)cc1S2 (stereo not drawn) | i | ? | 16.4µM* | 16.4µM* | i | -62.7%
CCc1ccccc1N1CC(c2nc3ccccc3n2CCC2CCCCC2)CC1=O (stereo not drawn) | ? | ? | · | · | ? | 10µM*
CCCN=C(C)c1c(-c2ccccc2)[nH]n(-c2nc3ccccc3s2)c1=O | i | -3.7% | 5.6% | 14.0% | 8.2µM* | -2.6%
CCc1ccc(S(=O)(=O)N2CCN(c3ccc(Cl)c(Cl)c3)CC2)cc1 | ? | 2.5% | · | · | ? | -8.0%
Cc1cccc(/N=C/c2c(O)cc(C)oc2=O)n1 | i | 54.7% | 6.8% | 6.7% | i | 4.1%
Cc1ccc(Cl)cc1NC(=O)c1sc2nc(C)c(C)c(C)c2c1N | i | -0.6% | · | · | i | -11.3%
Cc1[nH]nc(-c2cccnc2)c1N=NN(C)C | ? | ? | 20.6µM* | 20.6µM* | 16.4µM* | 14.1µM*
Cc1cccc(C)c1NC(=O)Cn1c(=O)n(Cc2ccco2)c(=O)c2ccc(C(=O)NC3CCCC3)cc21 | i | 5.8% | · | · | i | -8.8%
C/C(=N\NC(=O)c1cc(Br)ccc1O)c1ccccn1 | i | ? | ? | ? | i | -27.0%
COc1ccc(S(=O)(=O)NCc2ccc3c(c2)CCN3C(=O)c2ccccc2)cc1OC | · | -4.3% | · | · | · | -34.0%
O=C(c1ccco1)N1CCN(S(=O)(=O)/C=C/c2ccccc2)CC1 | i | 2.5% | 1.4% | -4.0% | i | -0.1%
Cc1ncc(CO)c2c1Oc1nc(-c3ccccc3F)nc(SCC(=O)N3CCCCC3)c1C2 | i | 11.2% | · | · | i | 4.7%
O=C(OCCN1C(=O)c2cccc3c(N4CCOCC4)ccc(c23)C1=O)c1cccc(Cl)c1 | 13µM* | 24.8% | 9.2µM* | 14.6µM* | ? | 8.0%
NC(Cc1ccc(Cl)cc1)c1csc(Nc2ccc(C(F)(F)F)cn2)n1 (stereo not drawn) | i | ? | ? | ? | ? | -97.5%
CCCCCCCCN1C(=O)[C@H](CC(=O)NCCCOCCCC)C[C@@]2(C(=O)OC)CCCCC=C12 | ? | · | ? | ? | 13µM* | ·
SMILES | KB-3-1 tox | TGFb SMAD3 inh | HT1080 IDH1KD tx | HT1080NT lethal | KB-V1 MDR tox | HepG2 tox
CCOCCCNC(=S)N1CCN(c2nc(-c3ccccc3)cs2)CC1 | i | ? | ? | ? | ? | -33.3%
CN(C)c1nc(NC(C)(C)C)nc(SCC(=O)Nc2ccccc2)n1 | i | ? | -9.7% | -21.1% | 8.2µM* | 4.4%
O=C(c1cc([N+](=O)[O-])ccc1N1CCCCC1)N1CCCCC1 | i | -9.7% | ? | 6.2% | 16.4µM* | 5.3%
COC(=O)c1cccc(OCCCN2CCC(C(O)(c3ccccc3)c3ccccc3)CC2)c1 | i | · | 16.4µM* | ? | ? | ·
COc1ccc(NC(=O)/C(=C\c2cc(OC)c(OC)cc2[N+](=O)[O-])NC(=O)c2ccccc2)cc1 | i | -1.6% | -3.5% | -2.8% | i | 1.9%
CS(=O)(=O)c1ccc(Nc2nc(C(N)Cc3ccc(Cl)cc3)cs2)cc1 (stereo not drawn) | ? | ? | ? | 14.6µM* | ? | -33.0%
COc1ccc(OC)c(NC(=O)N2CCC3(CC2)Oc2ccccc2C(=O)N3Cc2ccccc2F)c1 | · | · | · | · | · | -22.7%
COC(=O)C1CCN(C(=O)/C=C/c2ccc(OC)cc2)CC1 | i | 2.1% | -16.1% | -17.0% | i | -24.2%
C=CCn1c(SCC(=O)OCC)nc2cc(C(=O)NCc3ccco3)ccc2c1=O | i | -8.3% | 7.4% | 10.7% | i | -2.1%
COc1ccc(-n2c(-c3ccc(Br)cc3)c[n+]3c2CCC3)cc1 | 4.11µM* | 8.4% | ? | ? | i | -0.5%
CC(C)c1nc2sc3c(SCC(=O)NCc4ccco4)ncnc3c2c2c1CCC2 | i | -2.5% | ? | ? | i | -3.6%
COc1ccc(OC)c(-c2nc3c(C#N)c[nH]n3c2NC2CCCCC2)c1 | i | ? | · | · | i | -12.6%
